About 2,700 (4%) of roughly 68,000 compounds showed an effect of 50% or more. The sample as a whole holds a higher share of strong results than the screen did.
test system: Plasmodium berghei; test: Screen against P. berghei liver stage (PbLuc), transformed with Luciferase, at 2uM; type: functional, HepG2; conditions: tested at 2 uM

Row | SMILES | INHIBITION [%]
1 | O=C(NCCCn1ccnc1)N1CCCC1c1ccncc1 (stereo unspecified) | -1.27
2 | COCCN1C[C@@H]2CC[C@H]1CN(C(=O)CCc1c(C)nn(C)c1C)C2 | -23.17
3 | CNC(=O)c1ccnc(CC2COc3c(cccc3OC)C2)c1 (stereo unspecified) | -12.13
4 | O=C(CCn1ncc2c(Cl)cccc21)NCC1CC1 | 20.8
5 | CCOC1CCC2(CCN(C(=O)c3c[nH]cn3)CC2)c2ccccc21 (stereo unspecified) | 28.46
6 | Cc1ccccc1CNC(=O)CN1CCN(Cc2nccn2C)CC1 | -34.45
7 | Cc1c(Cl)c(CN2CCCC2Cn2cncn2)nc2ccccc12 (stereo unspecified) | -8.32
8 | CN(CCCNC(=O)c1ccccc1F)CC(F)(F)F | 66.74
9 | CC(C)n1nc(CNc2ncccn2)c2c1CN(C1CCOCC1)CC2 | 38.49
10 | COCC(=O)N1CC[C@]2(O)CCN(C(=O)CCc3ccsc3)C[C@@H]2C1 | -11.68
11 | Cc1c(C2CCCN(C(=O)c3cccnc3)C2)n2c(nc1=O)CCC2 (stereo unspecified) | -16
12 | CCCc1nnc(NC(=O)N2CCCC2c2ccncc2)s1 (stereo unspecified) | -24.78
13 | CC(C)N(C)Cc1cncc2c1CCN(Cc1ccoc1)C2 | 1.81
14 | CNC(=O)C(C)(C)N1CCC[C@H]1C(=O)NC1CC1 | 24.91
15 | COc1cc(C(=O)N2CCCS2(=O)=O)ccc1C | 9.9
16 | COc1ccc(OC)c(C(C)NC(=O)Nc2nnc(C)s2)c1 (stereo unspecified) | -10.7
17 | Cc1noc(C)c1CN1CCc2ncnc(-c3ccccc3)c2CC1 | -20.87
18 | CCc1nn(C)c(Cl)c1CN1CCN(c2ccc(C(N)=O)cn2)CC1 | 33.16
19 | O=C1CCC(c2ccccc2)(c2ccccc2)CN1CCO | 22
20 | CN(C)CCN1CCc2ncc(CN(C)Cc3ccco3)n2CC1 | 52.05
21 | CCCn1cnnc1CNC(=O)C1COc2ccc(OC)cc2C1 (stereo unspecified) | 21.14
22 | O=C1N(CC2CC2)CCCC1(O)CN1CCc2[nH]ncc2C1 (stereo unspecified) | 61.42

Row | SMILES | INHIBITION [%]
23 | CNC(=O)c1cc2c(nc1NCC(C)C)CCN(CC1CC1)CC2 | 57.85
24 | O=C(CCCn1cncn1)N1CCC2(CCCNC2=O)C1 (stereo unspecified) | 43.1
25 | COc1cc(C(=O)N2CCCS2(=O)=O)ccc1OC(C)C | 21.12
26 | COc1ccc2c(c1)CCCN(C(C)C(=O)NC(C)C)C2 (stereo unspecified) | 47.68
27 | CCOCC1c2c(ncn2C)CCN1C(=O)c1cnc(C)cn1 (stereo unspecified) | -6.19
28 | O=C1CCNc2ncc(-c3ccccc3Cl)cc2CN1C1CC1 | 18.48
29 | CCOC1CCN(CC(=O)Nc2oc(C)c3c(C)n[nH]c(=O)c23)CC1 | 52.52
30 | Cc1ccc(N2CCCC(N(C)Cc3cc(C)no3)C2)nn1 (stereo unspecified) | 75.47
31 | CN1CCC(N(CCc2ccccc2)C(=O)c2ccc(C#N)nc2)CC1 | 31.12
32 | CC(=O)c1ccc(Cl)c(Cl)c1OCC(=O)NC(C)C | 26.27
33 | N#Cc1ccc(OC2CCN(C(=O)c3ccccc3Cl)CC2)nc1 | 54.47
34 | COc1ccccc1C(C)(C)NC(=O)Nc1ccc(F)c(C(N)=O)c1 | 20.21
35 | Cc1ccc(N2CCCC(NCC(=O)NCC3CC3)C2)nn1 (stereo unspecified) | 42.92
36 | Cc1cc(NC(=O)c2ccc(F)cc2F)n(C)n1 | -20.8
37 | Cc1cc(C2CCC2)nc(N2CCN(Cc3nccn3C)CC2)n1 | 35.46
38 | O=C(c1cccnc1)N1CCC2(CCN(C(=O)N3CCCC3)CC2)C1 | -11.34
39 | Cc1cccc2nc(C(=O)N3CCCC[C@]4(C)NC(=O)CCC[C@H]34)cn12 | 29.06
40 | CCC(C)N(Cc1ccsc1)C(=O)c1ccc(CO)cc1 (stereo unspecified) | 52.98
41 | CCc1nnc(Nc2cccc(C3CCN(CC4CC4)CC3)n2)s1 | 20.71
42 | CNc1cccc(C2CCCN(C(=O)c3cnccn3)C2)n1 (stereo unspecified) | 36.98
43 | CC(C)CC(NC(=O)c1ccn(C)c(=O)c1)c1cccs1 (stereo unspecified) | 9.29
44 | Cc1cnn(CCNCc2ccc(OCc3ccncc3)cc2)c1 | 40.88

Row | SMILES | INHIBITION [%]
45 | Cc1oc(-c2nc(C#N)c(NC(C)(C)C)o2)cc1S(=O)(=O)N1CCCC1 | 58.42
46 | Cc1[nH]c2cc(C3CCN(C(=O)c4ccccn4)CC3)nn2c(=O)c1C | 9.9
47 | COC(=O)N1CC[C@@]2(C1)[C@H](OC)CN(c1ccccc1)S2(=O)=O | 22.01
48 | Cc1cc(C2CCC2)nc(NCC(C)(C)N2CCCC2)n1 | 7.85
49 | CCn1nc(C)c(CNC(=O)c2nnc3ccc(OC)cc3n2)c1C | 33.58
50 | Cc1noc(C(C)N2CCN(CCOCC(F)(F)F)CC2)n1 (stereo unspecified) | 36.95
51 | CC1(C)COCCN1C(=O)CCc1nc(-c2ccccn2)no1 | -4.89
52 | CC[C@@]1(O)CCN(C(=O)CN(C)Cc2ccc(F)cc2)C[C@H]1O | 25.06
53 | O=C(c1ccccc1)N1CCOC2(CCN(Cc3cccs3)CC2)C1 | 20.51
54 | COc1ncccc1CNCc1c(C(C)C)nn(C)c1N(C)C | 43.28
55 | Cc1nc(-c2ccccc2)n(CC(=O)NC2CCCC2)n1 | 37.68
56 | Cc1nn(C)c(N(C)C)c1CNCCC(=O)NC1CCCCC1 | 68.24
57 | CC(C)c1csc(C2CCCN(C(=O)Cn3ccccc3=O)C2)n1 (stereo unspecified) | 54.92
58 | COCC(=O)N1CCCCC1c1ccnc(Nc2ncc(C)s2)n1 (stereo unspecified) | 60.74
59 | CC(C)(O)CSCCNC(=O)c1ccc(F)cc1Cl | 58.69
60 | CCOCC(O)CN1CCN(C(=O)CC(C)C)CC1 (stereo unspecified) | -38.96
61 | O=C(NCC1CC1)C1CN(Cc2ccncc2)Cc2ccnn2C1 (stereo unspecified) | 7.55
62 | COCC1CN(C(=O)Cc2cccc(F)c2)Cc2ccnn2C1 (stereo unspecified) | 13.52
63 | O=C(C1CCCC1)N1C[C@@H]2CCNC[C@@H]21 | 34.79
64 | COc1c(F)ccc(C(=O)N2CC[C@H](CO)[C@@H](O)C2)c1F | -15.37
65 | Cc1cccc(N2CCN(C(=O)Cc3ccccc3O)C(C)C2)n1 (stereo unspecified) | 10.49
66 | Cc1noc(CN(CCO)Cc2cc(Br)ccc2F)n1 | -18.92

Row | SMILES | INHIBITION [%]
67 | O=C(C1CC1)N1CCN2C[C@@H](CO)[C@H](c3ccccc3)[C@H]2C1 | 14.45
68 | N[C@@H]1CCN(Cc2ccccc2CS(=O)(=O)c2ccccc2)C[C@H]1O | 83.98
69 | CC(=O)N1CC(C)CN(C(=O)c2cccnc2C)c2ccccc21 (stereo unspecified) | -5.98
70 | CCS(=O)(=O)c1cccc(C(=O)Nc2cccc3c2C(=O)N(C)C3=O)c1 | 13.01
71 | N[C@H]1CN(C(=O)c2ccc3[nH]c(=O)c(=O)[nH]c3c2)C[C@@H]1c1ccccc1 | -6.88
72 | Cc1nccn1C1CCCN(C(=O)c2ccc(N(C)C)nn2)C1 (stereo unspecified) | 19.35
73 | COc1cc(CN2CCCCCC2c2cccs2)cc(OC)c1O (stereo unspecified) | 50.46
74 | CC(C)(CO)CCCNC(=O)NC1(C)Cc2ccccc2C1 | 29.87
75 | CN(C)C[C@@H]1C[C@@H]2CN(C(=O)Cc3cccs3)CC[C@@H]2N1C | 54.01
76 | CCc1nc(C2CCCN(C(=O)NC(C)C)C2)no1 (stereo unspecified) | 9.82
77 | CC(=O)N1CC2(CCCC2)c2ccccc21 | 3.01
78 | CN(Cc1cnn(C)c1)C(=O)NCc1cc(Br)cs1 | 31.78
79 | c1ccc(CN2Cc3ccnn3CC(COCc3cccnc3)C2)nc1 (stereo unspecified) | 50.32
80 | COC(=O)[C@H](C)NC(=O)Cn1ccc2ccc(F)cc21 | 0.08
81 | CSc1ncc(CNC(C)c2cnn(-c3ccc(F)cc3F)c2C)cn1 (stereo unspecified) | -20.35
82 | CSCC(C)(O)CNc1cccc(F)c1C#N (stereo unspecified) | 52.6
83 | CCC(NCc1ccccc1)c1ccccc1OCC(=O)NC (stereo unspecified) | -3.09
84 | Cc1cc(C)c(CNC(=O)C2CCN(c3cnccn3)CC2)c(=O)[nH]1 | -7.02
85 | CNC(=O)[C@@H]1COC[C@H]2CN(C(=O)c3cccc(OC)c3)C[C@H]21 | 11.6
86 | O=C1[C@@H]2CCN(C3CCOCC3)C[C@@H]2OCCN1Cc1cccnc1 | 4.08
87 | CCc1nc(CN2CCCN(C(=O)C3CCOC3)CC2)cs1 (stereo unspecified) | 56.03
88 | Cn1c(CN2CCCC2)nnc1C1CCCN(C(=O)C2CCOCC2)C1 (stereo unspecified) | -19.54

Row | SMILES | INHIBITION [%]
89 | CCc1nc(CN2CCOC(CN(CC)c3cccnn3)C2)cs1 (stereo unspecified) | -24.11
90 | CCCn1ccc2cc(NC(=O)NCCn3cnnc3CC)ccc21 | 12.58
91 | COc1cccc(-c2cc(NCC(=O)O)nc3[nH]ccc23)n1 | 74.44
92 | Cc1n[nH]c(=O)c2c(NC(=O)CN3CCC(O)CC3)oc(C)c12 | 5.72
93 | O=C(NC1CCN(C2CC2)CC1)c1cc(Cl)ccc1-n1cnnn1 | 19.04
94 | O=S(=O)(c1ccc(F)cc1)n1cc(Cl)cn1 | -0.9
95 | CCN(CC)S(=O)(=O)N1C[C@@H](c2ccccc2)[C@H]2[C@H]1CCCCCN2C | 20.71
96 | Nc1ncccc1CN1C[C@H]2CC[C@@H](C1)N(CC1CC1)C2=O | 70.26
97 | CCCC1(CO)CCCN(C(=O)CNC(N)=O)C1 (stereo unspecified) | 3.49
98 | CN(C)S(=O)(=O)N1CCC(Oc2ccc(C#N)cn2)CC1 | 31.38
99 | O=C(O)CC1COCCN1CCCc1ccccc1 (stereo unspecified) | 3.35
100 | CN(CCCc1ccc(C(F)(F)F)cc1)Cc1nccn1C | 59.08
101 | CCCN1CCC(N2CCN(c3cccc(C)n3)CC2)CC1 | 36.24
102 | Cc1cc(C(C)NC(=O)c2c[nH]c(=O)c(Cl)c2)c(C)o1 (stereo unspecified) | 25.72
103 | Cc1nc[nH]c1CN1CCCn2nc(CN3CCC(F)(F)CC3)cc2C1 | 8.48
104 | CCOc1ccccc1CCNC(=O)NCC(O)c1cccs1 (stereo unspecified) | -23.79
105 | CCn1nc(C)c(C(C)NC(=O)c2cnc(N(C)C)nc2C)c1C (stereo unspecified) | -12.22
106 | O=C(CC1CC1)N1CCO[C@H]2[C@H](OCCCn3cccn3)CC[C@@H]21 | 37.74
